Source: PubChem BioAssay (several laboratories)
Compounds with a hit are over-represented: about 3.7% of the library has one in this group of screens.
tim10-1 inh: growth inhibitors of tim10-1 mutant yeast; inhibition, % at 20 µM; actives 2.2% (n = 330,000); S. cerevisiae tim10-1 ts strain growth, BacTiter-Glo, 24 h;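 active = inhibition of at least 40%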;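 note: mutant grown at 25 °C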
tim23-1 inh: tim23-1 yeast growth inhibition; actives 1.3% (n = 330,000); AID 463212; S. cerevisiae tim23-1 growth, BacTiter-Glo luminescence, 24 h; inhibition, % at 20 µM;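 active = growth inhibition of the mutant yeast at or above 50%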;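 note: temperature-sensitive mutant grown at 25 °C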
Rce1 inh: inhibitors of yeast Ras-converting enzyme | Q03530 | yeast membranes, quenched prenylated peptide cleavage fluorescence | calls only | actives 0.27% (n = 290,000);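 active = fall in fluorescence gain of 50% or more versus controls, with final raw signal at or below 3038400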
Target sequence (Q03530 whole entry, looked up): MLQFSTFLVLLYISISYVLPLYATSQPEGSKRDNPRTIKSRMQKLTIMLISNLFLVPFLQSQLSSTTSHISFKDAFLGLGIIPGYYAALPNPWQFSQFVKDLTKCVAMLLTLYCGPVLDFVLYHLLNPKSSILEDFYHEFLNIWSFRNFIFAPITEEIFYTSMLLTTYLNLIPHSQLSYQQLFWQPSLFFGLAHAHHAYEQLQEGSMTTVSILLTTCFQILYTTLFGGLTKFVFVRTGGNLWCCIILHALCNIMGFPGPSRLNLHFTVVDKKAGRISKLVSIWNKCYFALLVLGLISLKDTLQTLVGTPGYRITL
TIM10 inh: TIM10 yeast growth inhibition. actives 1.4% (n = 330,000). AID 463195. inhibition, % at 10 µM. S. cerevisiae TIM10 strain growth, BacTiter-Glo luminescence, 24 h;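 active = inhibition of 40% or more at the single tested concentration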;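 note: wild-type TIM10 isogenic control strain grown at permissive 25 °C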
PfHsp90 yeast 2: reduces growth (ATP signal) of yeast expressing P. falciparum Hsp90 | S. cerevisiae expressing PfHsp90, BacTiter-Glo ATP, 48 h; yeast lacking PDR1 and PDR3 efflux regulators | inhibition, % at 9.4 µM | actives 0.32% (n = 310,000) | AID 504621;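 active = every replicate shows inhibition above about 80%, whatever the replicate mean, limit read from the data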
tim23-1 confirm: confirmation of tim23-1 mutant yeast growth inhibitors; S. cerevisiae tim23-1 growth, BacTiter-Glo luminescence, 24 h; shares compounds with tim23-1 inh; actives 83% (n = 4,400); AID 463218; inhibition, % at 20 µM;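 active = inhibition above about 39% in either of two replicate wells at 20 µM, limit read from the data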;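 note: temperature-sensitive tim23-1 mutant grown at 25 °C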
A number is an active result.

Screening COC(=O)c1cccc(NC(=O)c2ccc(OC)c(Cl)c2)c1 returned tim10-1 inh inactive, tim23-1 inh 57, Rce1 inh inactive, TIM10 inh inactive and tim23-1 confirm 48.
For Cc1ccc(-c2nn(-c3cc(N4CCNCC4)ccc3[N+](=O)[O-])c(=O)c3ccccc23)cc1 the results were tim10-1 inh inactive, tim23-1 inh inactive, Rce1 inh inactive, TIM10 inh inactive and PfHsp90 yeast 2 inactive.
CC(NC(=O)CCCCCNC(=O)N1CCn2c1nc1ccccc12)c1ccccc1 (stereo not given) was read as tim10-1 inh inactive, tim23-1 inh inactive, Rce1 inh inactive, TIM10 inh inactive and PfHsp90 yeast 2 inactive.
CCOC(=O)c1sc(=NC(=O)c2ccccc2Br)n(C)c1C was read as tim10-1 inh inactive, tim23-1 inh inactive, Rce1 inh inactive, TIM10 inh inactive and PfHsp90 yeast 2 inactive.
C/C(=N\NC(=S)NC1CCCCC1)c1ccc(OC(F)F)cc1OC(F)F was read as tim10-1 inh inactive, tim23-1 inh inactive, Rce1 inh inactive, TIM10 inh inactive and PfHsp90 yeast 2 inactive.
CCN(CC)c1nc(-c2ccccc2)nc2ccccc12 was read as tim10-1 inh inactive, tim23-1 inh 51.3, Rce1 inh inactive, TIM10 inh inactive, PfHsp90 yeast 2 inactive and tim23-1 confirm 42.6.
Screening COc1ccc(CNC(=O)CCSCc2ccccc2C)cc1 returned tim10-1 inh inactive, tim23-1 inh inactive, Rce1 inh inactive, TIM10 inh inactive and PfHsp90 yeast 2 inactive.
`O=C(Nc1cc(Cl)ccn1)C1(c2ccccc2)CC1(Cl)Cl` (stereo not given) gave tim10-1 inh inactive, tim23-1 inh 55, Rce1 inh inactive, TIM10 inh inactive, PfHsp90 yeast 2 inactive and tim23-1 confirm 65.
For C=C1c2cccc(OC)c2O[C@H](C(=O)OCC)[C@@H]1CC(CC)CCCC (stereo not given in full) the results were tim10-1 inh inactive, tim23-1 inh 51, TIM10 inh inactive, PfHsp90 yeast 2 inactive and tim23-1 confirm inactive.
`COC(C/C=C/[C@@H](O)[C@@H](C)OCc1ccccc1)OC` gave tim10-1 inh inactive, tim23-1 inh inactive, Rce1 inh inactive and TIM10 inh inactive.
Screening FC(F)(F)c1cccc(NC(=S)NC(c2ccccc2)c2ccccc2)c1 returned Rce1 inh inactive and PfHsp90 yeast 2 inactive.
Screening Cc1cccc(NS(=O)(=O)c2ccc3c(c2)oc(=O)n3C)c1C returned tim10-1 inh inactive, tim23-1 inh 95.1, Rce1 inh inactive, TIM10 inh inactive, PfHsp90 yeast 2 inactive and tim23-1 confirm inactive.
`Cc1cc([N+](=O)[O-])ccc1NC(=S)NC(=O)Cc1ccccc1` gave tim10-1 inh inactive, tim23-1 inh 50.1, Rce1 inh inactive, TIM10 inh inactive and tim23-1 confirm inactive.
`O=C1c2ccccc2C(=O)C1(O)O` gave tim10-1 inh inactive, tim23-1 inh inactive and TIM10 inh inactive.
Screening O=C(Nc1ccccc1)Nc1cccc(C(F)(F)F)c1 returned tim10-1 inh inactive, tim23-1 inh inactive, Rce1 inh inactive, TIM10 inh inactive and PfHsp90 yeast 2 inactive.
For COc1cccc(C(=O)Nc2ccccc2C(=O)N2CCCC2)c1 the results were tim10-1 inh inactive, tim23-1 inh 94, Rce1 inh inactive, TIM10 inh inactive, PfHsp90 yeast 2 inactive and tim23-1 confirm inactive.
COc1ccccc1C(=O)Nc1cc(-c2ccc(C)cc2)no1 was read as tim10-1 inh inactive, tim23-1 inh 55.4, Rce1 inh inactive, TIM10 inh inactive, PfHsp90 yeast 2 inactive and tim23-1 confirm 46.9.
`CCOC(=O)c1cnc2c(C(F)(F)F)cccc2c1N1CCN(C)CC1` gave tim10-1 inh inactive, tim23-1 inh inactive, Rce1 inh inactive, TIM10 inh inactive and PfHsp90 yeast 2 inactive.
For COC(=O)C1=C(C)N=c2s/c(=C/c3ccoc3)c(=O)n2C1c1ccccc1 (stereo not given) the results were tim10-1 inh inactive, tim23-1 inh 50, Rce1 inh inactive, TIM10 inh inactive and tim23-1 confirm 50.
`CC(C)(C)c1ccccc1NC(=O)c1c(O)c2cccc3c2n(c1=O)CC3` gave tim10-1 inh inactive, tim23-1 inh inactive, Rce1 inh inactive and TIM10 inh inactive.
`CCN(CC)c1nc(N)nc(N(c2ccccc2)c2ccccc2)n1` gave tim10-1 inh inactive, tim23-1 inh 57, Rce1 inh inactive, TIM10 inh inactive, PfHsp90 yeast 2 inactive and tim23-1 confirm 50.
`O=C1C=C(c2ccc3[nH]ccc3c2)C[C@@H](c2ccc(F)cc2)C1` gave tim10-1 inh inactive, tim23-1 inh 53, TIM10 inh inactive, PfHsp90 yeast 2 inactive and tim23-1 confirm 50.
For Cc1cccc(Nc2ncnc3ccc(Br)cc23)c1 the results were tim10-1 inh inactive, tim23-1 inh inactive, Rce1 inh inactive, TIM10 inh inactive and PfHsp90 yeast 2 inactive.
For COc1ccc(/C=C2/NC(=O)N(CC(=O)Nc3cccc(C)c3)C2=O)cc1O the results were tim10-1 inh inactive, tim23-1 inh inactive, Rce1 inh inactive, TIM10 inh inactive and PfHsp90 yeast 2 inactive.
For CCC1CCc2sc(C(=O)N(C)CC(=O)Nc3ccc(OC)cc3)cc2C1 (stereo not given) the results were tim10-1 inh inactive, tim23-1 inh 51, Rce1 inh inactive, TIM10 inh inactive, PfHsp90 yeast 2 inactive and tim23-1 confirm 45.
COc1cccc(NC(=O)c2cc3cccc(OC)c3o/c2=N\O)c1 was read as tim10-1 inh inactive, tim23-1 inh 58, Rce1 inh inactive, TIM10 inh inactive and tim23-1 confirm 47.
`CCN(CC)S(=O)(=O)c1ccc(C(=O)OCn2nnc3ccccc3c2=O)cc1` gave tim10-1 inh inactive, tim23-1 inh 70, Rce1 inh inactive, TIM10 inh inactive, PfHsp90 yeast 2 inactive and tim23-1 confirm 56.
`O=C(CC(O)(c1ccccc1)C(F)(F)C(F)F)c1cccs1` (stereo not given) gave tim10-1 inh inactive, tim23-1 inh inactive, Rce1 inh inactive and TIM10 inh inactive.
For O=[N+]([O-])c1ccc(N/N=C/c2cccc(O)c2)cc1 the results were tim10-1 inh inactive, tim23-1 inh 83, Rce1 inh inactive, TIM10 inh inactive, PfHsp90 yeast 2 inactive and tim23-1 confirm 40.
For Oc1ccc(Br)cc1CNc1cccc2cccnc12 the results were tim10-1 inh inactive, tim23-1 inh inactive, Rce1 inh inactive, TIM10 inh inactive and PfHsp90 yeast 2 inactive.
Cc1ccc(S(=O)(=O)N(CC(=O)NC2CC2)c2ccc(C)c(Cl)c2)cc1 was read as tim10-1 inh inactive, tim23-1 inh inactive, Rce1 inh inactive, TIM10 inh inactive and PfHsp90 yeast 2 inactive.
